Assay [1] is described as follows: A CellTox Green Cytotoxicity Assay to monitor cytotoxicity in HepG2 cells - 0 hour (AID 1224882). Further: nearly all actives have a fitted effect of over 35% in size. Further: potency means the concentration at half of the fitted maximal effect. A digest of the protocol: (§1)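 Cells and non-lytic dye reagent are dispensed together (600 HepG2 cells/well) and incubated 5 h before DMSO compound transfer. Kinetic fluorescence is then recorded in the same wells during 40 h at 37 C.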
Assay [2] in a line: A CellTox Green Cytotoxicity Assay to monitor cytotoxicity in HepG2 cells - 32 hour (AID 1224883). Further: nearly all actives have a fitted effect of over 50% in size. Further: potency means the concentration at half of the fitted maximal effect. A digest of the protocol: as §1
A short description of assay [3]: A CellTox Green Cytotoxicity Assay to monitor cytotoxicity in HEK293 cells - 8 hour (AID 1224884). Further: nearly all actives have a fitted effect of over 35% in size. Further: potency means the concentration at half of the fitted maximal effect. A digest of the protocol: (§2)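 Cells (HEK293, 600/well) and dye reagent are dispensed together. After 5 h at 37 C, 23 nL compound is pinned in. Plates stay at 37 C for 40 h with fluorescence read at 0h, 8h, 16h, 24h, 32h and 40h.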
The nature of assay [4]: qHTS RealTime-Glo MT Cell Viability Assay in HepG2 cells - 16 hour (AID 1224885). Further: nearly all actives have a fitted effect of over 50% in size. A digest of the protocol:
(§3)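 Viability was tracked continuously by NanoLuc luminescence from prosubstrate reduced by living HepG2 cells, at successive time points over 40 h of compound exposure. Cells with reagent were preincubated 5 h at 37 °C before compound addition.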
A general note: In qHTS, concentration-response curves come from the screen itself.

A short description of assay [5]: qHTS RealTime-Glo MT Cell Viability Assay in HEK293 cells - 24 hour (AID 1224886). Further: top concentration of the series differs between compounds; nearly all actives have a fitted effect of over 50% in size. A digest of the protocol: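 Viability tracked continuously by luminescence as live cells reduce a prosubstrate for NanoLuc; HEK293 cells preincubated 5 h, compound-treated at 37 C, and read at 0, 8, 16, 24, 32 and 40 h.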
Assay [6] is described as follows: qHTS RealTime-Glo MT Cell Viability Assay in HEK293 cells - 8 hour (AID 1224887). Further: top concentration of the series differs between compounds; nearly all actives have a fitted effect of over 50% in size. A digest of the protocol: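 Real-time viability in HEK293: signal arises when living cells convert a prosubstrate for NanoLuc in the medium, so luminescence tracks viable cell number. Compound (23 nL, DMSO) added 5 h post-seeding; kinetic reads at 0–40 h, 37 C.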
Assay [7] in a line: A CellTox Green Cytotoxicity Assay to monitor cytotoxicity in HEK293 cells - 16 hour (AID 1224888). Further: nearly all actives have a fitted effect of over 35% in size. Further: potency means the concentration at half of the fitted maximal effect. The method in brief: as §2
Assay [8] is described as follows: qHTS RealTime-Glo MT Cell Viability Assay in HepG2 cells - 0 hour (AID 1224889). Further: nearly all actives have a fitted effect of over 50% in size. The method in brief: as §3
Assay [9] can be described thus: A CellTox Green Cytotoxicity Assay to monitor cytotoxicity in HepG2 cells - 8 hour (AID 1224890). Further: nearly all actives have a fitted effect of over 45% in size. Further: potency means the concentration at half of the fitted maximal effect. The method in brief:
as §1

Assay [10] can be described thus: qHTS assay to identify small molecule antagonists of the androgen receptor (AR) signaling pathway using the MDA cell line in the presence of 0.5 nM R1881 - cell viability counter screen (AID 1259242). Further: nearly all actives have a fitted effect of over 45% in size. The method in brief:
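Steps: plate MDA-kb2 cells, rest 5 hr at 37C without CO2; pin in compounds in DMSO; add R1881 to 0.5 nM final; incubate 16 hr; add CellTiter-Fluor, 30 min; read fluorescence.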

In assay [11] the target is Estrogen receptor (Homo sapiens) (UniProt P03372). Nature of the assay: qHTS assay to identify small molecule antagonists of the estrogen receptor alpha (ER-alpha) signaling pathway using the BG1 cell line in the presence of 0.1 nM 17-beta-estradiol (AID 1259244). Further: nearly all actives have a fitted effect of over 50% in size. A digest of the protocol: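 Antagonist mode: compounds in DMSO are pinned onto VM7Luc4E2 reporter cells, 0.1 nM final 17beta-estradiol is added, and after 22 h at 37C luciferase luminescence is measured with ONE-Glo.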

Assay [12] can be described thus: qHTS assay to identify small molecule HDAC inhibitors (AID 1259364). Further: potency means the concentration at half of the fitted maximal effect.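 Further: wild-type HCT-116 cells with endogenous class I/II HDAC activity; nearly all actives have a fitted effect of over 45% in size.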 On activity change, negative = inhibition: top concentration of the series differs between compounds. The method in brief: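 Cells (HCT-116, wild type) are seeded at 1,500 per well, incubated overnight, treated with compound in DMSO for 2 hr, then developed with HDAC-Glo I/II reagent for 30 min at room temperature.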
Assay [13] can be described thus: qHTS assay to identify small molecule HDAC inhibitors - cell viability counter screen (AID 1259365). The method in brief:
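HCT-116 wild-type, overnight attachment; 2hr drug exposure, 37C; CellTiter-Glo luminescent ATP readout after 30min RT.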

Assay [14] can be described thus: qHTS assay to identify small molecule agonists of the sonic hedgehog signaling (Shh) pathway - cell viability counter screen (AID 1259366). Further: nearly all actives have a fitted effect of over 50% in size. A digest of the protocol:
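Compounds in DMSO were pin-transferred onto 3T3 Gli1-Luc cells that had settled 4hr; plates then stood 24hr at 37C and 5% CO2. One hour before the end, CellTiter-Fluor was added and fluorescence recorded.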

A short description of assay [15]: qHTS assay to identify small molecule antagonists of the sonic hedgehog signaling (Shh) pathway - cell viability counter screen (AID 1259367). Further: nearly all actives have a fitted effect of over 55% in size. A digest of the protocol: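 Viability was read by CellTiter-Fluor fluorescence in the same wells, reagent added 23 hr into compound treatment and incubated 1 hr at 37C. The 3T3 Gli1-Luc reporter cells (2,000/well) received conditioned medium after compound and ran 24 hr.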

Assay [16] can be described thus: qHTS assay to identify small molecule agonists of the sonic hedgehog signaling (Shh) pathway (AID 1259368; calls by dose curve;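 further: NIH/3T3-derived 3T3Gli1-Luc cells carrying a stable Gli1-driven firefly luciferase reporter; series mostly up to about 92 µM; nearly all actives have a fitted effect of over 15% in size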). The method in brief:
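Cells of a mouse NIH/3T3 clone stably expressing luciferase under the Gli1 transcriptional response element are exposed to test chemicals for 24 hr at 37 C. Pathway activation is detected as a rise in luminescence.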

Assay [17] can be described thus: qHTS assay to identify small molecule antagonists of the sonic hedgehog signaling (Shh) pathway (AID 1259369; calls by dose curve; further: nearly all actives have a fitted effect of over 45% in size). The method in brief: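 Cells are plated and held 4hr at 37 C, compounds (DMSO) are pinned in, conditioned medium is added to stimulate the pathway, and after 24hr luciferase reagent is added for 30min before luminescence is read.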
The nature of assay [18]: qHTS assay to identify small molecule antagonists of the estrogen receptor alpha (ER-alpha) signaling pathway using the BG1 cell line in the presence of 0.1 nM 17-beta-estradiol - cell viability counter screen (AID 1259241). Further: nearly all actives have a fitted effect of over 40% in size. The method in brief:
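Following 5 days in phenol red-free medium with charcoal-stripped serum, VM7Luc4E2 cells received test compounds alongside 0.1 nM 17beta-estradiol (final) at 37C for 22 hr. Live cells were then quantified via protease-substrate fluorescence.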

A short description of assay [19]: qHTS assay to identify small molecule phospholipidosis (PLD) inducers (AID 1259344; active means well fitted curve in the direction sought with a large enough effect; an effect the other way counts as inactive or inconclusive). The method in brief: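 Phospholipid accumulation was scored by imaging: fixed, Hoechst-counterstained HepG2 cells stained with LipidTOX Red after 24 h compound exposure at 37 C. Read-outs were pit count and pit intensity per well or per cell, with amiodarone and DMSO controls.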

Assay [20] concerns the target Androgen receptor (Homo sapiens) (UniProt P10275). Kind of assay: qHTS assay to identify small molecule antagonists of the androgen receptor (AR) signaling pathway using the MDA cell line in the presence of 0.5 nM R1881 (AID 1259243). Further: nearly all actives have a fitted effect of over 50% in size. A digest of the protocol:
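Stably transfected MDA-kb2 cells express luciferase from an MMTV promoter bearing both AR and GR response elements. Compounds plus 0.5 nM R1881 (final) were incubated 16 hr at 37C without CO2, then luminescence measured.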

The structures appear in SMILES notation. Unmarked numbers belong to inactive results. Records with an inconclusive call do not appear. The source made the active and inactive calls. Unless noted, the call rests on the fitted dose curve; in most records, active means well fitted curve in the direction sought with a large enough effect in the repeat runs; inconclusive means weak or mixed curves; inactive means no such curve, though single readings can be large; an effect the other way counts as inactive or inconclusive.
On the % scale 0 is the no-effect control and ±100 the full control effect.

Chain of Estrogen receptor (Homo sapiens) (P03372 whole entry, looked up): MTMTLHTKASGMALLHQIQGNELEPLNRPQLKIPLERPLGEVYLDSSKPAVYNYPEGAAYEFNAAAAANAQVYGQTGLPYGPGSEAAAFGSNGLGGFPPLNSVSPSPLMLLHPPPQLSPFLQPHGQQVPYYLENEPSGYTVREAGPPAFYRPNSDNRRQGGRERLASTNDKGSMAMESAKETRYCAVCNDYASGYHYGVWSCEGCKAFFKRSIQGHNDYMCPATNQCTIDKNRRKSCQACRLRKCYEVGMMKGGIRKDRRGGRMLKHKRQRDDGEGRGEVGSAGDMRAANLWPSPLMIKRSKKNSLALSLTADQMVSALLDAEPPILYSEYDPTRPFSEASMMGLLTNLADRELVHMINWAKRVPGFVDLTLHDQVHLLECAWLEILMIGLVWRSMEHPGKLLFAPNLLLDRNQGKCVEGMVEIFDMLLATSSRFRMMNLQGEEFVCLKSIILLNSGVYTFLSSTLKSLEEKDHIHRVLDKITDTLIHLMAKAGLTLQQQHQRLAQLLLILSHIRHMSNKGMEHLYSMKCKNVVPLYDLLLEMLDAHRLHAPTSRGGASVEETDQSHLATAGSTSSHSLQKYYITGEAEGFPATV
Chain of Androgen receptor (Homo sapiens) (P10275 whole entry, looked up): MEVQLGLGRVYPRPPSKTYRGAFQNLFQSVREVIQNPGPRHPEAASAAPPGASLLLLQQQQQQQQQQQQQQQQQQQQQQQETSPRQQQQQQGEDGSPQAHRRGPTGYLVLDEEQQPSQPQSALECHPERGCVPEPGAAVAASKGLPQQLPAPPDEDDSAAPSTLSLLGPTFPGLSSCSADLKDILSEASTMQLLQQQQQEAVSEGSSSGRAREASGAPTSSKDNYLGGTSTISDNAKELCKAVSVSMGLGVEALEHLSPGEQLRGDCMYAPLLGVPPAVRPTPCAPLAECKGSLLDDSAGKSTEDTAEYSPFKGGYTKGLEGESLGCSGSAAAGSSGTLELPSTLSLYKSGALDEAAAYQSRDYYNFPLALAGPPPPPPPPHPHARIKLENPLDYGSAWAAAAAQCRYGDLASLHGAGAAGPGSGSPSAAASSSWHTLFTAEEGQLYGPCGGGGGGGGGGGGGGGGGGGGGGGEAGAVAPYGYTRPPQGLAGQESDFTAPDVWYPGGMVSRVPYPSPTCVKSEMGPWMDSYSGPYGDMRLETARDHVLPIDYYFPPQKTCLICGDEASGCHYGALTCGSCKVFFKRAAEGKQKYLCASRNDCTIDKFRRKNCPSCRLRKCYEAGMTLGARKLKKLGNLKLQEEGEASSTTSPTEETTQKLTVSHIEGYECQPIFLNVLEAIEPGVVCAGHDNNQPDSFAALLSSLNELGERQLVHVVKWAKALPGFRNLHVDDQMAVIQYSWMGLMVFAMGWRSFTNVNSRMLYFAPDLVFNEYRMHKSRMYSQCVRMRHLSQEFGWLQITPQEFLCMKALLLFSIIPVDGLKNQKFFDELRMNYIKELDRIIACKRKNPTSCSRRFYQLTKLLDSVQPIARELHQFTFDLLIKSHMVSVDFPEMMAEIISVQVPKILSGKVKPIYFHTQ

For `Nc1ccc(C(=O)N2CC3CC(CN(Cc4ccccc4)C3)C2)cc1`, the Potency result in [1], in assay [2], in assay [3], in assay [4], in assay [5] and in [6] was “inactive” each time. Moreover, the Potency result in assay [7], in assay [8], in assay [9], in [10], in assay [11] and in assay [12] was “inactive” in each case. The Potency entry in [14], in assay [15] and in assay [17] was “inactive” throughout. In addition, the result in [13] and in assay [16] was inactive.

Turning to `O=S(=O)(O)c1ccc(O)c2ncccc12`, the Potency entry in assay [1], in assay [2], in [3], in assay [4], in assay [5] and in assay [6] was “inactive” in each case. Also, the Potency entry in assay [7], in assay [8], in assay [9], in assay [18], in assay [10] and in [12] was “inactive” throughout. In addition, the Potency result in [14] and in [17] was “inactive” throughout. Besides, the compound was classed as inactive in assay [13] and in assay [16].

Turning to `CC(=O)NCCCS(=O)(=O)O`, the Potency was 16.9 µM (active) in [1]; 16.9 µM (active) in assay [2]; 16.9 µM (active) in assay [3]; 18.9 µM (active) in assay [7]; 18.9 µM (active) in assay [9]. Moreover, the Potency entry in assay [4], in [6], in assay [8], in assay [18], in assay [10] and in assay [11] was “inactive” each time. Moreover, the Potency result in assay [19], in assay [12], in assay [14], in [15] and in [17] was “inactive” throughout. Further, the compound was called inactive in [13] and in assay [16].

Turning to `Cc1cc(NC(=O)C(=O)O)cc(C)c1Oc1ccc(O)c2c1CCC2`, the Potency result in [1], in assay [2], in [3], in assay [4], in assay [5] and in assay [6] was “inactive” throughout. In addition, the Potency entry in [7], in assay [9], in assay [18], in assay [10], in assay [20] and in assay [11] was “inactive” each time. The Potency entry in assay [12], in [14] and in [17] was “inactive” throughout. Also, the result in [13] and in assay [16] was inactive.

In the case of `CN1CCC(OC(c2ccccc2)c2ccccc2)CC1`, the Potency entry in [1], in assay [2], in assay [3], in assay [4], in assay [5] and in [6] was “inactive” each time. Moreover, the Potency result in [7], in assay [8], in [9], in assay [10], in assay [11] and in assay [19] was “inactive” throughout. Besides, the Potency result in assay [12], in [14] and in assay [15] was “inactive” throughout. Moreover, the outcome in [13] and in [16] was inactive.

On to `O=C(CC(=O)c1ccccc1)c1ccccc1`, for which the Potency entry in [1], in assay [2], in [3], in assay [4], in assay [5] and in [6] was “inactive” in each case. For the same compound, the Potency result in assay [7], in assay [8], in assay [9], in assay [18], in assay [10] and in [15] was “inactive” in each case. Besides, the Potency result in assay [17] was “inactive”. For the same compound, the Potency in assay [12] is 2.93 µM (active). Further, the call in [13] was inactive.

Consider `CCN(CCO)CCCC(C)Nc1ccnc2cc(Cl)ccc12` (stereo unspecified), for which, in assay [1], the cytotoxicity was 10% [at 6.97 µM]. In addition, the results for the cytotoxicity increase in assay [2], in assay [3] and in [9] were 10.8% [at 6.97 µM], 0.302% [at 6.97 µM] and 17.5% [at 6.97 µM], respectively. Also, the activity change, negative = cytotoxic in [4] is 4.27% [at 6.97 µM]. The activity change, negative = cytotoxicity in assay [5] was -0.518% [at 6.97 µM]; in [6], 0.498% [at 6.97 µM]; in [8], 5.1% [at 6.97 µM]; in [13] it was 0.62% [at 8.39 µM]. Further, the activity change in assay [7] was -1.57% [at 6.97 µM, hits give high values]; in assay [16], 0.0324% [at 8.39 µM]. Also, the viability change, negative = cytotoxic in assay [10] is -0.563% [at 8.39 µM]; in [14], -3.56% [at 8.39 µM]. Moreover, the Potency entry in assay [19] is “inactive”. For the same compound, the results for the activity change, negative = inhibition in assay [12] and in assay [17] were 16.3% [at 8.39 µM] and 5.56% [at 8.39 µM], respectively.

The values are drawn from PubChem BioAssay (Tox21).
